What all share (details): mRNA level, 48 h; actives raise or lower the signal
Read-out in assay [1]: solute carrier (SLC22A1), SLC22A1 (gene 6580)
Kind of assay: LTEA_HepaRG_SLC22A1: Life Technologies and Expression Analysis (LTEA) Assay for solute carrier (SLC22A1) using HepaRG (AID 2283524).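 As to AC50: differentiated human HepaRG liver cells in serum-free induction medium.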 In outline: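 qRT-PCR readout (TaqMan, Fluidigm arrays) of SLC22A1 transcript, normalized to three housekeeping genes; bidirectional curve fit relative to 0.5% DMSO vehicle. Differentiated human HepaRG cells, 48 h chemical exposure, top concentration 100 uM, half-log steps, eight points.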

Read-out in assay [2]: Pyruvate Dehydrogenase Kinase 4 (PDK4), PDK4 (gene 5166)
Kind of assay: LTEA_HepaRG_PDK4: Life Technologies and Expression Analysis (LTEA) Assay for Pyruvate Dehydrogenase Kinase 4 (PDK4) using HepaRG (AID 2283525). In outline:
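HepaRG (human liver line), 48 h chemical exposure, 8-pt half-log CRC top 100 uM, 0.5% DMSO vehicle, duplicates. Readout: TaqMan qRT-PCR of PDK4 mRNA, housekeeping-normalized; gain/loss fit relative to DMSO baseline.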

Read-out in assay [3]: Signal transducer and activator of transcription 3 (Homo sapiens) (UniProt P40763)
Kind of assay: LTEA_HepaRG_STAT3: Life Technologies and Expression Analysis (LTEA) Assay for Signal transducer and activator of transcription (STAT3) using HepaRG (AID 2283529). In outline:
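HepaRG, 48 h exposure, 8-pt half-log series (top 100 uM), 0.5% DMSO vehicle, duplicates. Readout: STAT3 transcript by Fluidigm qRT-PCR, housekeeping-normalized; bidirectional fit vs DMSO baseline.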

Read-out in assay [4]: solute carrier (SLCO1B1), SLCO1B1 (gene 10599)
Kind of assay: LTEA_HepaRG_SLCO1B1: Life Technologies and Expression Analysis (LTEA) Assay for solute carrier (SLCO1B1) using HepaRG (AID 2283530). A digest of the protocol: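 SLCO1B1 transcript read by qRT-PCR (Fluidigm arrays), normalized to three housekeeping genes, after 48 h chemical exposure of HepaRG cells; bidirectional concentration-response fitting versus 0.5% DMSO baseline. Eight-point half-log series, maximum 100 uM.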

Read-out in assay [5]: sulfotransferase 2A1 (SULT2A1), SULT2A1 (gene 6822)
Kind of assay: LTEA_HepaRG_SULT2A1: Life Technologies and Expression Analysis (LTEA) Assay for sulfotransferase 2A1 (SULT2A1) using HepaRG (AID 2283531). A digest of the protocol:
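HepaRG, 48 h chemical exposure, 8-pt half-log curve from 100 uM in 0.5% DMSO, duplicates. Readout: TaqMan qRT-PCR of SULT2A1 mRNA, housekeeping-normalized. Bidirectional fit vs DMSO baseline.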

Read-out in assay [6]: Transforming Growth Factor (TGFA), TGFA (gene 7039)
Kind of assay: LTEA_HepaRG_TGFA: Life Technologies and Expression Analysis (LTEA) Assay for Transforming Growth Factor (TGFA) using HepaRG (AID 2283532). A digest of the protocol: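 qRT-PCR read-out of TGFA transcript, normalized to three housekeeping genes, fitted bidirectionally against 0.5% DMSO baseline. Human HepaRG cultures received chemicals for 48 h at eight half-log concentrations, top 100 uM.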

Read-out in assay [7]: Transforming Growth Factor (TGFB1), TGFB1 (gene 7040)
Kind of assay: LTEA_HepaRG_TGFB1: Life Technologies and Expression Analysis (LTEA) Assay for Transforming Growth Factor (TGFB1) Transporter using HepaRG (AID 2283533). A digest of the protocol: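 qRT-PCR readout of TGFB1 transcript in HepaRG lysates, normalized to three housekeeping genes; gain or loss of signal fitted relative to 0.5% DMSO vehicle. Exposure: 48 h, 8-point curve from 100 uM, duplicate wells.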

Read-out in another assay: TIMP1, TIMP1 (gene 7076)
Kind of assay: LTEA_HepaRG_TIMP1: Life Technologies and Expression Analysis (LTEA) Assay for TIMP1 using HepaRG (AID 2283534). In outline:
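HepaRG, 48 h exposure, 8-pt half-log series from 100 uM in 0.5% DMSO, duplicates; TIMP1 transcript by Fluidigm qRT-PCR, housekeeping-normalized; bidirectional curve fit vs DMSO baseline.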

Read-out in assay [8]: Tumor necrosis factor receptor 1 (TNFRSF1A), TNFRSF1A (gene 7132)
Kind of assay: LTEA_HepaRG_TNFRSF1A: Life Technologies and Expression Analysis (LTEA) Assay for Tumor necrosis factor receptor 1 (TNFRSF1A) using HepaRG (AID 2283535). A digest of the protocol: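 HepaRG, 48 h plating then 48 h chemical exposure, serum-free induction media; 8-pt CRC from 100 uM, half-log, 0.5% DMSO vehicle, duplicates. Readout: TaqMan qRT-PCR (Fluidigm), housekeeping-gene normalized; bidirectional fit vs DMSO.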

Read-out in assay [9]: Thyroid Hormone Responsive (THRSP), THRSP (gene 7069)
Kind of assay: LTEA_HepaRG_THRSP: Life Technologies and Expression Analysis (LTEA) Assay for Thyroid Hormone Responsive (THRSP) using HepaRG (AID 2283536). In outline: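 qRT-PCR read-out (Fluidigm TaqMan), housekeeping-normalized (ACTB/GAPDH/POLR2A). HepaRG, 48 h chemical exposure, 8-pt half-log series from 100 uM in 0.5% DMSO, duplicates. Bidirectional curve fit vs 0.5% DMSO baseline.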

Experimental findings from PubChem BioAssay (EPA / NIEHS) are described below.

The AC50 is the concentration giving half of the maximal activity seen.

A structure can be active in one record and inactive in another. The source made the active and inactive calls. The calls were made as follows: active = hit-call score of the fitted dose curve at least 0.9, where 1 is the maximum; inactive = score below 0.9.

Signal transducer and activator of transcription 3 (Homo sapiens), sequence (P40763 whole entry, looked up): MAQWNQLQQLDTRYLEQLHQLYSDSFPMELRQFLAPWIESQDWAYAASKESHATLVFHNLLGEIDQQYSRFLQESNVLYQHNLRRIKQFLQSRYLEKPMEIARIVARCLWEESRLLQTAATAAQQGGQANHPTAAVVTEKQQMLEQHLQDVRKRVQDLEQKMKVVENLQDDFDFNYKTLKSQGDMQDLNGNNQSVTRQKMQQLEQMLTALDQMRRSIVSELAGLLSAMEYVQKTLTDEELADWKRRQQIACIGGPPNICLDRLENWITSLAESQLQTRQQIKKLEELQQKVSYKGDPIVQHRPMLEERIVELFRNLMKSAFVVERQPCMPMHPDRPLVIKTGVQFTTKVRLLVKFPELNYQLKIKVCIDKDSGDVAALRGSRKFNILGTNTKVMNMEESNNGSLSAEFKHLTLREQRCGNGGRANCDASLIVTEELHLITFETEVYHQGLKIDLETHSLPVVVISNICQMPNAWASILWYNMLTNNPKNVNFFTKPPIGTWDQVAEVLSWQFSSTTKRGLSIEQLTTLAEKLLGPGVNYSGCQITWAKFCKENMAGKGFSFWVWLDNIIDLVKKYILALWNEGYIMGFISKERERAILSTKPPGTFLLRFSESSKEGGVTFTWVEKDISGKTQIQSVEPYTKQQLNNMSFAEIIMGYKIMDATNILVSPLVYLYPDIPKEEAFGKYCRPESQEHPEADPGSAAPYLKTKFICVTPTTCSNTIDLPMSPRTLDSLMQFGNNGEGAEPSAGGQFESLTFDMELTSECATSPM

For the compound `CCC(=O)C(CC(C)N(C)C)(c1ccccc1)c1ccccc1` (stereo unspecified), the outcome in assay [1], in [2], in assay [3], in [4], in assay [5] and in assay [6] was inactive. In addition, the outcome in assay [7] is “inactive”; in the assay with TIMP1, TIMP1 (gene 7076) it was “inactive”; in assay [8] it was “inactive”. Besides, the AC50 in [9] was 17.8 µM (active).

Take `O=C(Nc1ccc2[nH]ccc2c1)c1cc2cc(F)ccc2n1Cc1cccc(F)c1`: the concentration at half-maximal activity (AC50) is 39.5 µM (active) in [1]; 89.3 µM (active) in assay [2]; 36.1 µM (active) in [4]; 31.8 µM (active) in assay [5]; 29.3 µM (active) in assay [6]; 81.9 µM (active) in the assay with TIMP1, TIMP1 (gene 7076). In addition, the concentration at half-maximal activity (AC50) in assay [9] was 28.3 µM (active). In addition, the outcome in assay [3], in assay [7] and in assay [8] was inactive.

Regarding `O=[N+]([O-])c1ccc(O)c([N+](=O)[O-])c1`, the half-maximal activity concentration (AC50) was 25.2 µM (active) in assay [1]; 11.8 µM (active) in assay [2]; 12.8 µM (active) in assay [3]; 20.4 µM (active) in assay [4]; 17.7 µM (active) in [5]; 12.6 µM (active) with TIMP1, TIMP1 (gene 7076). The results for the AC50 in assay [8] and in assay [9] were 4.42 µM (active) and 9.32 µM (active), respectively. Further, the outcome in assay [6] and in assay [7] was inactive.

For `O=C1C2(Cl)C3(Cl)C4(Cl)C(Cl)(Cl)C5(Cl)C3(Cl)C1(Cl)C5(Cl)C24Cl` (stereo unspecified), the AC50 is 19.3 µM (active) in [1]; 92.7 µM (active) in assay [2]; 93.1 µM (active) in assay [3]; 93.5 µM (active) in assay [4]; 93.5 µM (active) in assay [5]; 92.5 µM (active) in [7]. Further, the half-maximal activity concentration (AC50) is 93.4 µM (active) with TIMP1, TIMP1 (gene 7076) and 9.2 µM (active) in [9]. Moreover, the compound was classed as inactive in assay [6] and in assay [8].

`O=C(O)C(F)(F)C(F)(F)C(F)(F)C(F)(F)C(F)(F)C(F)(F)F`: the outcome in assay [1], in assay [3], in assay [4], in assay [5], in assay [6] and in [7] was inactive. The outcome in the assay with TIMP1, TIMP1 (gene 7076) is “inactive”; in assay [8] it was “inactive”; in assay [9], “inactive”. The AC50 in [2] was 35.6 µM (active).

Consider `CC(C)(OO)c1ccccc1`, for which the outcome in assay [1], in assay [2], in assay [3], in [4], in assay [5] and in assay [6] was inactive. Besides, the outcome was “inactive” in assay [7]; “inactive” with TIMP1, TIMP1 (gene 7076); “inactive” in assay [8]; “inactive” in assay [9].

In the case of `C=CC(=O)OCCCCCC(C)C`, the call in [1], in [2], in assay [3], in assay [4], in assay [5] and in assay [6] was inactive. The outcome was “inactive” in assay [7]; “inactive” with TIMP1, TIMP1 (gene 7076); “inactive” in [8]; “inactive” in assay [9].

In the case of `Cn1sc(Cl)cc1=O`, the call in [1], in [2], in assay [3], in [4], in assay [5] and in assay [6] was inactive. In addition, the outcome in assay [7] is “inactive”; in the assay with TIMP1, TIMP1 (gene 7076), “inactive”; in assay [8], “inactive”; in [9] it was “inactive”.

In the case of `Cc1ccccc1N`, the result in [1], in [2], in assay [3], in assay [4], in assay [5] and in assay [6] was inactive. Further, the outcome in [7] is “inactive”; in the assay with TIMP1, TIMP1 (gene 7076), “inactive”; in assay [8], “inactive”; in assay [9], “inactive”.

Regarding `CC(=O)[O][Hg][c]1ccccc1`, the concentration at half-maximal activity (AC50) in assay [1] was 2.33 µM (active); in [2], 13.1 µM (active); in assay [3], 17 µM (active); in [5], 17.6 µM (active); in [6], 23 µM (active); in assay [7], 23 µM (active). The half-maximal activity concentration (AC50) with TIMP1, TIMP1 (gene 7076) is 83.7 µM (active); in assay [8], 27.6 µM (active); in [9] it was 2.11 µM (active). Besides, the result in [4] was inactive.

As to `COc1cc(-c2ccc(N)c(OC)c2)ccc1N`, the half-maximal activity concentration (AC50) in assay [1] was 50 µM (active); in assay [9], 42.9 µM (active). Further, the outcome in assay [1], in [2], in [3], in assay [4], in [5] and in assay [6] was inactive. In addition, the outcome is “inactive” in assay [7]; “inactive” in the assay with TIMP1, TIMP1 (gene 7076); “inactive” in [8]; “inactive” in [9].

`O=C(O)C(Cl)(Cl)Cl`: the compound was called inactive in assay [1], in [2], in assay [3], in assay [4], in [5] and in [6]. In addition, the outcome was “inactive” in assay [7]; “inactive” with TIMP1, TIMP1 (gene 7076); “inactive” in assay [8]; “inactive” in assay [9].

As to `NC(=O)O`, the compound was called inactive in [1], in assay [2], in [3], in assay [4], in assay [5] and in assay [6]. Also, the outcome in [7] is “inactive”; with TIMP1, TIMP1 (gene 7076) it was “inactive”; in assay [8], “inactive”; in [9] it was “inactive”.

For `CC(C)(C)CC(C)(C)c1ccc(O)cc1`, the call in [1], in assay [2], in [3], in assay [4], in assay [5] and in [6] was inactive. The outcome in assay [7] is “inactive”; with TIMP1, TIMP1 (gene 7076), “inactive”; in assay [8], “inactive”; in assay [9] it was “inactive”.

On to `O=C(O)C(F)(F)C(F)(F)C(F)(F)C(F)(F)C(F)(F)C(F)(F)C(F)(F)C(F)(F)C(F)(F)C(F)(F)F`, for which the outcome in assay [2] was “inactive”; in assay [3], “inactive”; in assay [4], “inactive”; in assay [6], “inactive”; in [7] it was “inactive”; in the assay with TIMP1, TIMP1 (gene 7076), “inactive”. The outcome in assay [8] and in assay [9] was inactive. Besides, in assay [5], the AC50 was 47.8 µM (active).
